Where “and” joins values, the source holds several entries; their conditions need not be identical. Equal values may be shown once. Records with an inconclusive call do not appear. Calls of active or inactive are those of the source. Unless noted, calls follow the shape of the dose curve; as a rule, active = well fitted curve in the direction sought with a large enough effect; inconclusive = small, poorly fitted or top-dose-only effect, or another doubt; inactive = no such curve, though single readings can be large; an effect the other way counts as inactive or inconclusive.
How the values were obtained:
[1] = Cell Viability - Hek293 (AID 427;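 active = compounds whose dose-response curve shows a full or clear partial loss of cell viability, called from curve shape rather than a numeric limit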;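 also: potency is read from the fitted curve at half-maximal effect; cells exposed to compound for 40 hours at 37 °C before reading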); settings: qHTS
Procedure, shortened: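 HEK293 cells in complete medium were exposed to compound for 40 hr at 37 °C, then cellular ATP was read by CellTiter-Glo luminescence. Data were normalized to DMSO (basal) and 100 uM tamoxifen (100% inhibition), and AC50 came from Hill fits.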

[2] = Cell Viability - SK-N-SH (AID 435; calls by dose curve;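 also: potency is read from the fitted curve at half-maximal effect; compound exposure lasted 40 h at 37 °C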); settings: SK-N-SH neuroblastoma cell viability qHTS
Procedure, shortened: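 SK-N-SH neuroblastoma cells (1500/well) treated 40 h at 37 °C in complete medium; viability read as cellular ATP by CellTiter-Glo luminescence. Normalized to DMSO and 100 uM tamoxifen; AC50 from Hill fits of qHTS concentration-response.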

[3] = Cell Viability - Renal Proximal Tubule (AID 545); settings: renal proximal tubule cells viability, primary cells of rat origin; activity change, negative = cytotoxicity: at 91.7 µM (top of the series);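 also: 0% = DMSO only and -100% = 100 µM tamoxifen; nearly all actives have a fitted effect of over 40% in size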
Procedure, shortened: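 Rat renal proximal tubule primary cells, 1000/well, exposed to compounds for 40 hr at 37 °C in complete medium; cellular ATP read by CellTiter-Glo luminescence. AC50 from concentration-response fitted with standard Hill equation.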

[4] = MultiTox-Fluor Cytotoxicity Assay - LYMP1-001 - Live Cells (AID 947); settings: LYMP1-001 lymphoblastoid cells, live-cell protease fluorescence viability; series mostly up to 92.2 µM;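 also: 0% = DMSO only and full inhibition = tetraoctylammonium bromide control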
[5] = MultiTox-Fluor Cytotoxicity Assay - LYMP1-002 - Dead Cells (AID 960); settings: LYMP1-002 lymphoblastoid cells, dead-cell protease fluorescence; series mostly up to 46.1 µM; also: nearly all actives have a fitted effect of over 60% in size; also: potency is read from the fitted curve at half-maximal effect
Procedure, shortened: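 LYMP1-002 cells 2500/well; 5 hr 37 C pre-incubation; compound 16 hr 37 C; MultiTox-Fluor reagent 60 min RT; dead-cell fluor Ex/Em 485/520. Norm. to DMSO (0%) vs 15 uM tetraoctylammonium bromide (100%); Hill AC50.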

[6] = Cell Viability - LYMP2-005 (AID 967); settings: LYMP2-005 lymphoblastoid cell viability; series mostly up to 92.2 µM; also: potency is read from the fitted curve at half-maximal effect
Procedure, shortened: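 Human lymphoblastoid LYMP2-005 cells, 2,500 per well in complete medium, rested 5 h at 37C then compound-treated 24 h at 37C. Intracellular ATP read by CellTiter-Glo luminescence after 30 min at room temperature; AC50 from Hill-equation fits of concentration-response data.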

[7] = Cell Viability - LYMP2-009 (AID 968); settings: LYMP2-009 lymphoblastoid cell viability; series mostly up to 92.2 µM; also: nearly all actives have a fitted effect of over 55% in size; also: potency is read from the fitted curve at half-maximal effect
[8] = Cell Viability - LYMP2-015 (AID 971); settings: LYMP2-015 lymphoblastoid cell viability; series mostly up to 92.2 µM; also: nearly all actives have a fitted effect of over 55% in size; also: potency is read from the fitted curve at half-maximal effect
Procedure, shortened: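 Luminescent ATP read-out (CellTiter-Glo) served as the viability measure after lymphoblastoid cells were exposed to compounds for 24 hours at 37 C. Concentration-response data were fitted with the Hill equation to give AC50.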

[9] = Cell Viability - LYMP2-019 (AID 973); settings: LYMP2-019 lymphoblastoid cell line viability; series mostly up to 92.2 µM; also: nearly all actives have a fitted effect of over 55% in size; also: potency is read from the fitted curve at half-maximal effect;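 as to activity change, negative = cytotoxicity: 0% = DMSO alone and full effect = 92 µM tetraoctylammonium bromide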
Procedure, shortened: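 Luminescent ATP read-out (CellTiter-Glo, 30 min room temperature) served as the viability measure after 24 hr treatment of lymphoblastoid cells at 37 C. Concentration-response data were fitted to the Hill equation for AC50.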

[10] = Cell Viability - LYMP2-006 (AID 978); settings: LYMP2-006 lymphoblastoid cell viability, qHTS; series mostly up to 92.2 µM; also: % is scaled to controls: 0 for no effect and ±100 for the full control effect; nearly all actives have a fitted effect of over 60% in size
Procedure, shortened: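 Human lymphoblastoid cells (LYMP2-006), 2500/well in complete medium, were treated with compound for 24 hr at 37 C. Cellular ATP was read by CellTiter-Glo luminescence after 30 min, and AC50 values came from Hill-equation fits of concentration-response data.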

[11] = Cell Viability - LYMP2-010 (AID 981); settings: LYMP2-010 lymphoblastoid cell viability, qHTS; series mostly up to 92.2 µM; also: nearly all actives have a fitted effect of over 55% in size; also: potency is read from the fitted curve at half-maximal effect
Procedure, shortened: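 Luminescent ATP signal (CellTiter-Glo) served as the viability read-out. Cells of the human lymphoblastoid line were treated with compound over a concentration range for 24 hours at 37 C, and AC50 values came from Hill-equation modeling.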

[12] = target: Glucocorticoid receptor (Homo sapiens) (UniProt P04150); assay: qHTS assay for small molecule agonists of glucocorticoid receptor signaling (AID 588532; active = well fitted curve in the direction sought with a large enough effect in the signal ratio, with a control signal flat; the % refers to the signal ratio;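 also: 100% = dexamethasone at 0.1 µM and 0% = DMSO only wells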); settings: HeLa MMTV-bla, beta-lactamase ratio, agonist, 18 h; stronger effect = higher value; percent of dexamethasone control, DMSO zero
Sequence of Glucocorticoid receptor (Homo sapiens) (P04150 whole entry, looked up): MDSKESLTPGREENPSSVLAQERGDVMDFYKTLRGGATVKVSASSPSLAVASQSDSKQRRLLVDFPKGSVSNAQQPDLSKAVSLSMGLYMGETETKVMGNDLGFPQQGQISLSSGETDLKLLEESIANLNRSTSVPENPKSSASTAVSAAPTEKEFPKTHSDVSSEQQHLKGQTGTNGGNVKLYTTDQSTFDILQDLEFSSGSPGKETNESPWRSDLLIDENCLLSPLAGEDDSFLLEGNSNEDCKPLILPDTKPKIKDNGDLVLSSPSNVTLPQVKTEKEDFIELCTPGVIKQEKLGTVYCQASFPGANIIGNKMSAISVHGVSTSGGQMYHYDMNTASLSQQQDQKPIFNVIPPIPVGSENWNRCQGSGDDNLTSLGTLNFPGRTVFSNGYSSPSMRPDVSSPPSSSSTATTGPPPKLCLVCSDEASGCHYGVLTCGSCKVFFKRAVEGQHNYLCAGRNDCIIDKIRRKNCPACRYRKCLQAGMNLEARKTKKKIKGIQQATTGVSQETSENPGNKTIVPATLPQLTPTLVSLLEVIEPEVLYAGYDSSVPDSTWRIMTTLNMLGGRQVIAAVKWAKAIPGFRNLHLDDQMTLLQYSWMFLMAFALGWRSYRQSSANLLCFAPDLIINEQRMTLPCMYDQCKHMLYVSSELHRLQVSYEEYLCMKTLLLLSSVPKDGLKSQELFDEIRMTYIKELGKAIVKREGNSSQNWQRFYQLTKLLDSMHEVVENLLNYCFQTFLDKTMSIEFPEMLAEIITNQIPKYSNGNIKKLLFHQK
Procedure, shortened: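 MMTV-bla HeLa, beta-lactamase reporter; medium with 1% charcoal/dextran-stripped FBS; cpds up to 92 uM, 18 h, 37 C; CCF4 readout 460/530 nm; Hill fit → EC50, efficacy vs 0.1 uM dexamethasone = 100%.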

[13] = qHTS assay for small molecule agonists of retinoid X receptor alpha signaling (AID 588544); settings: HEK293T RXRa-UAS-bla, beta-lactamase reporter, 18 h; 530 nm emission
[14] = target: Thyroid hormone receptor beta (Homo sapiens) (UniProt P10828); assay: qHTS assay for small molecule agonists of thyroid hormone receptor beta signaling (AID 588545; calls by dose curve;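 also: 0% = DMSO only and 100% = 10 nM T3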); settings: TR-UAS-bla GripTite HEK 293, beta-lactamase ratio, agonist mode, 18 h; series mostly up to 76.7 µM
Sequence of Thyroid hormone receptor beta (Homo sapiens) (P10828 whole entry, looked up): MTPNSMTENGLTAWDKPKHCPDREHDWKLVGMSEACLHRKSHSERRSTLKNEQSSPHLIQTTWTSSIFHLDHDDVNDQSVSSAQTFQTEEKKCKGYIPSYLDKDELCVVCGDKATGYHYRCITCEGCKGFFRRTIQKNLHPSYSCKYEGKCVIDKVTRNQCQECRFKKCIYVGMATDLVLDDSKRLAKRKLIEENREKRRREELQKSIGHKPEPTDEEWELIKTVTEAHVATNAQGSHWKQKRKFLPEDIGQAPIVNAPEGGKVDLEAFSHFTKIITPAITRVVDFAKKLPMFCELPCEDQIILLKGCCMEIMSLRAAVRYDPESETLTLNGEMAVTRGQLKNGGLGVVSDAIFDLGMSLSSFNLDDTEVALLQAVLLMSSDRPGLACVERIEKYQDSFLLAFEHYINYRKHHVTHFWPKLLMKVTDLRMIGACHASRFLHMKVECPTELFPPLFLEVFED
Procedure, shortened: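 TR-UAS-bla-GripTite HEK 293 cells in medium with 2% charcoal/dextran FBS, 0.1 mM NEAA and 1 mM sodium pyruvate were treated with titrated compounds for 18 hrs at 37 C. Beta-lactamase reporter was read with CCF4 dye (ex 405, em 460/530 nm); EC50 from Hill fits.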

[15] = target: Thyroid hormone receptor beta (Homo sapiens) (UniProt P10828); assay: qHTS assay for small molecule antagonists of thyroid hormone receptor beta signaling (AID 588547; active = well fitted inhibition curve with a large enough effect in the signal ratio, with a control signal flat, not every such curve was filed as active; the % refers to the signal ratio;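 also: cells stimulated with 0.4 nM T3 agonist during compound exposure; % is scaled to controls: 0 for no effect and ±100 for the full control effect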); settings: TR-UAS-bla HEK293, beta-lactamase ratio, antagonist mode, 18 h
Procedure, shortened: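 TR-UAS-bla GripTite HEK293 cells in 2% charcoal/dextran FBS medium were preincubated 4 h at 37 C, given compound (0.59 nM to 92 uM) plus 0.4 nM T3 (final) for 18 h, then CCF4 for 2 h at RT; Hill fit gave IC50.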

[16] = target: Voltage-gated inwardly rectifying potassium channel KCNH2 (Homo sapiens) (UniProt Q12809); assay: qHTS Assay for Small Molecule Inhibitors of the Human hERG Channel Activity (AID 588834); settings: U2OS BacMam hERG, FluxOR thallium flux fluorescence; series mostly up to 92.2 µM;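 also: top concentration of the series differs between compounds; % is scaled to controls: 0 for no effect and ±100 for the full control effect; lower thallium flux fluorescence means stronger hERG block; nearly all actives have a fitted effect of over 50% in size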
Sequence of Voltage-gated inwardly rectifying potassium channel KCNH2 (Homo sapiens) (Q12809 whole entry, looked up): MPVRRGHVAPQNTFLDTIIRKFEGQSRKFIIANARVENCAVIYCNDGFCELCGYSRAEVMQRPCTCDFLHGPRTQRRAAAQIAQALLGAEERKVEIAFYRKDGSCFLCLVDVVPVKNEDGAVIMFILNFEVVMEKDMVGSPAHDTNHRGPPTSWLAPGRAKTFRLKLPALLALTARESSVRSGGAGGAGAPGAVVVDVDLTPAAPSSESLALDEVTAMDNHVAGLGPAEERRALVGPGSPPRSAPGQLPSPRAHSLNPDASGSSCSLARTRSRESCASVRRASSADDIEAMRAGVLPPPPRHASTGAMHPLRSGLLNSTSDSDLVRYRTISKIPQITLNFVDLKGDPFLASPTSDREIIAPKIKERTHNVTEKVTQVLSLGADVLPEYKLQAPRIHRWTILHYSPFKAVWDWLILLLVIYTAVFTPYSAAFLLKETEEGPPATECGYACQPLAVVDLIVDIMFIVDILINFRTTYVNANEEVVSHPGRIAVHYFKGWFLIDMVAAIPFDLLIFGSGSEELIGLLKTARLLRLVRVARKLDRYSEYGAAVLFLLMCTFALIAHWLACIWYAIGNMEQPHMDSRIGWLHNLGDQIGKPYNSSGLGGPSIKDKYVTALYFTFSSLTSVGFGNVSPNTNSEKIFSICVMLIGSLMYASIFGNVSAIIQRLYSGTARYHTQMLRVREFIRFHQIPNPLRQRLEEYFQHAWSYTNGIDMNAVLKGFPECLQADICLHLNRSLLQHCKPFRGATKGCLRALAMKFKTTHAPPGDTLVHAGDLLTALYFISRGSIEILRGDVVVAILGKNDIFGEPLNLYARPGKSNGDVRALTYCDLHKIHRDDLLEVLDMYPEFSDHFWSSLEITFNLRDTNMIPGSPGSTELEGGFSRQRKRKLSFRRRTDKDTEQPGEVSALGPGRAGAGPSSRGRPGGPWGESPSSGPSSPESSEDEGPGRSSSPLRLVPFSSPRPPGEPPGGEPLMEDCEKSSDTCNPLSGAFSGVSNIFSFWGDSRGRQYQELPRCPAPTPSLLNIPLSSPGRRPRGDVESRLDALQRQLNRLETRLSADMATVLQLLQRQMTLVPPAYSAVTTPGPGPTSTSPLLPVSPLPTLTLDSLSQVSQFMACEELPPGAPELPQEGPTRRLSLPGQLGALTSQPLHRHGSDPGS
Procedure, shortened: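 U2OS cells BacMam-transduced with hERG, 2000 cells/well, compound ~10 min at 37 °C before stimulation buffer. FluxOR thallium flux fluorescence read kinetically on FDSS; decrease indicates block; AC50 from Hill fits.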

[17] = qHTS assay for small molecule disruptors of the mitochondrial membrane potential - 1 hr assay (AID 651754; calls by dose curve; also: % is scaled to controls: 0 for no effect and ±100 for the full control effect; nearly all actives have a fitted effect of over 35% in size); settings: series mostly up to 92.2 µM
Procedure, shortened: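 HepG2, 2,000 cells/well, overnight attachment; cpd or DMSO 1 hr, 37C/5% CO2; Mito-MPS dye 30 min, 37C; fluorescence monomer (490/535) and aggregate (540/590).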

[18] = qHTS assay for small molecule disruptors of the mitochondrial membrane potential - 5 hr assay (AID 651755; calls by dose curve; also: % is scaled to controls: 0 for no effect and ±100 for the full control effect; nearly all actives have a fitted effect of over 40% in size); settings: JC-1-type ratio dye; series mostly up to 92.2 µM
Procedure, shortened: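 HepG2 cells, attached overnight at 37C, were exposed to compound or DMSO for 5 hr at 37C, 5% CO2. Mito-MPS dye was then added for 30 min, and fluorescence read at 490/535 nm (monomers) and 540/590 nm (aggregates).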

[19] = qHTS assay for small molecule antagonists of the retinoid-related orphan receptor gamma (ROR-gamma) signaling pathway - cell viability counter screen (AID 720652; active = well fitted curve in the direction sought with a large enough effect in the repeat runs; an effect the other way counts as inactive or inconclusive;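 also: compound exposure lasted 16 hr before ATP read; % is scaled to controls: 0 for no effect and ±100 for the full control effect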); settings: RORgamma reporter cell line viability counter screen; series mostly up to 92.2 µM
Procedure, shortened: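 Luminescence from CellTiter-Glo after 30 min at room temperature reported cellular ATP as the cytotoxicity measure. Cells were the CHO reporter line with doxycycline-induced ROR-gamma expression, exposed to compound for 16 hr at 37 C.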

[20] = target: Nuclear receptor subfamily 1 group I member 2 (Rattus norvegicus) (UniProt Q9R1A7); assay: qHTS assay for small molecule activators of the rat pregnane X receptor (rPXR) signaling pathway (AID 651751; call rule not given here; also: 0% is about no effect); settings: rPXR reporter cells, luciferase (One-Glo), 24 h
Sequence of Nuclear receptor subfamily 1 group I member 2 (Rattus norvegicus) (Q9R1A7 whole entry, looked up): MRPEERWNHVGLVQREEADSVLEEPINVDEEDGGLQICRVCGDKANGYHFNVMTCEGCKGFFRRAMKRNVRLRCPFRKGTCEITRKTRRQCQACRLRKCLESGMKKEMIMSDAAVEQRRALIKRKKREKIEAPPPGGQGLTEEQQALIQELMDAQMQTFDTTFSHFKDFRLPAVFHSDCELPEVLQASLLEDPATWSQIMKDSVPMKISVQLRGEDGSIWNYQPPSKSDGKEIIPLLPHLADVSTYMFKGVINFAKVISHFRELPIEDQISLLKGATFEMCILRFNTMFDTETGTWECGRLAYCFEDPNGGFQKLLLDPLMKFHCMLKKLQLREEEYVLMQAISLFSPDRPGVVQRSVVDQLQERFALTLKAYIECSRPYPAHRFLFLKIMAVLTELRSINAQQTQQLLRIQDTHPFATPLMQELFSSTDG

CC(=O)OC1CC(C)OC(C)O1 (configuration not stated)
inactive: Potency [1] > 92 µM | Potency [2] > 92 µM | Potency [3] | Potency [4] | Potency [5] | Potency [6] | Potency [7] | Potency [8] | Potency [9] | Potency [10] | Potency [11] | activation [12] 0.225% and -13.7% | Potency [14] | activity change % (negative = inhibition) [15] -11% and -10.6% | Potency [16] | Potency [17] | Potency [18] | Potency [19] | max response [20] -2.44% and 3.14%
-9.84% and -8.03%: max response [13]

OC1CCCCC1
inactive: Potency [1] > 92 µM | Potency [2] > 92 µM | Potency [3] | Potency [4] | Potency [5] | Potency [6] | Potency [7] | Potency [8] | Potency [9] | Potency [10] | Potency [11] | activation [12] -3.35% | Potency [14] | activity change % (negative = inhibition) [15] 4.86% | Potency [16] | Potency [19] | max response [20] 1.53%
-4.1%: max response [13]

Cc1ccc(N)cc1[N+](=O)[O-]
4.03%: max response [13]
inactive: Potency [1] > 92 µM | Potency [2] > 92 µM | Potency [3] | Potency [4] | Potency [6] | Potency [7] | Potency [8] | Potency [9] | Potency [10] | Potency [11] | activation [12] 0.881% | Potency [14] | activity change % (negative = inhibition) [15] -24.5% | Potency [16] | Potency [17] | Potency [18] | Potency [19] | max response [20] -0.278%

Cc1cccnc1
9.82%: max response [13]
inactive: Potency [1] > 92 µM | Potency [2] > 92 µM | Potency [3] | Potency [4] | Potency [5] | Potency [6] | Potency [7] | Potency [8] | Potency [9] | Potency [10] | Potency [11] | activity change % (negative = inhibition) [15] 13.1% | Potency [16] | Potency [17] | Potency [18] | Potency [19] | max response [20] -3.97%

COc1cc(-c2ccc(N=C=O)c(OC)c2)ccc1N=C=O
-18.6%: max response [13]
inactive: Potency [1] > 92 µM | Potency [2] > 92 µM | Potency [3] | Potency [4] | Potency [5] | Potency [6] | Potency [7] | Potency [8] | Potency [9] | Potency [10] | Potency [11] | Potency [14] | activity change % (negative = inhibition) [15] -7.61% | Potency [16] | Potency [18] | Potency [19]

CC(=O)Nc1cccc(C)c1
-8.8%: max response [13]
inactive: Potency [1] > 92 µM | Potency [3] | Potency [4] | Potency [5] | Potency [7] | Potency [8] | Potency [9] | Potency [10] | Potency [11] | activation [12] -1.44% | Potency [16] | Potency [17] | Potency [18] | Potency [19] | max response [20] -0.307%

C=C1CC[C@H](O)C/C1=C/C=C1\CCC[C@]2(C)[C@@H]([C@H](C)CCCC(C)C)CC[C@@H]12
active: Potency [2] 47.1 µM | activity change, negative = cytotoxicity [3] -97.9% | Potency [5] 31.6 µM | Potency [6] 39.8 µM | Potency [7] 50.1 µM | Potency [8] 39.8 µM | Potency [9] 39.8 µM | Potency [11] 39.8 µM
inactive: activation [12] -3.67% | Potency [14] | Potency [16] | Potency [17] | Potency [18] | max response [20] 7.46%

From PubChem BioAssay (NCATS)
